# Key:
# Experiment in all cases: HT-SELEX; 20 mM HEPES pH 7, 140 mM KCl, 5 mM NaCl, 1 mM K2HPO4, 2 mM MgSO4, 100 uM EGTA, ZnSO4, 0.1% Tween20; room temperature, 1 h; high values mean tight binding
# Settings in all cases: protein: ivt; tags: eGFP (N-terminal); dsDNA, one strand shown
# ZNF721 full-length = ZNF721 full-length (Homo sapiens, UniProt Q8TF20-2 1-923)
# Outline: (§1)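 The binding signal is a relative k-mer count in selected reads, and higher values mean tighter binding. To obtain these reads, bead-bound tagged transcription factor (full-length or DNA-binding-domain fragment, produced in HEK293 lysate or cell-free extract) was mixed with a randomized 40-base DNA library for 1 h at room temperature in low-stringency HEPES/KCl buffer with Tween20. Bound DNA was recovered by washing and heat elution, PCR-amplified through successive cycles and sequenced on Illumina (~3 million 60 bp reads per sample).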
# ZNF721 DBD1 = ZNF721 DBD1 (Homo sapiens, UniProt Q8TF20-2 29-461)
# Outline: as §1
# ZNF721 DBD2 = ZNF721 DBD2 (Homo sapiens, UniProt Q8TF20-2 395-923)
# Outline: as §1
# Sequence of ZNF721 full-length (Q8TF20 other isoform, or with tags, fused parts or gaps): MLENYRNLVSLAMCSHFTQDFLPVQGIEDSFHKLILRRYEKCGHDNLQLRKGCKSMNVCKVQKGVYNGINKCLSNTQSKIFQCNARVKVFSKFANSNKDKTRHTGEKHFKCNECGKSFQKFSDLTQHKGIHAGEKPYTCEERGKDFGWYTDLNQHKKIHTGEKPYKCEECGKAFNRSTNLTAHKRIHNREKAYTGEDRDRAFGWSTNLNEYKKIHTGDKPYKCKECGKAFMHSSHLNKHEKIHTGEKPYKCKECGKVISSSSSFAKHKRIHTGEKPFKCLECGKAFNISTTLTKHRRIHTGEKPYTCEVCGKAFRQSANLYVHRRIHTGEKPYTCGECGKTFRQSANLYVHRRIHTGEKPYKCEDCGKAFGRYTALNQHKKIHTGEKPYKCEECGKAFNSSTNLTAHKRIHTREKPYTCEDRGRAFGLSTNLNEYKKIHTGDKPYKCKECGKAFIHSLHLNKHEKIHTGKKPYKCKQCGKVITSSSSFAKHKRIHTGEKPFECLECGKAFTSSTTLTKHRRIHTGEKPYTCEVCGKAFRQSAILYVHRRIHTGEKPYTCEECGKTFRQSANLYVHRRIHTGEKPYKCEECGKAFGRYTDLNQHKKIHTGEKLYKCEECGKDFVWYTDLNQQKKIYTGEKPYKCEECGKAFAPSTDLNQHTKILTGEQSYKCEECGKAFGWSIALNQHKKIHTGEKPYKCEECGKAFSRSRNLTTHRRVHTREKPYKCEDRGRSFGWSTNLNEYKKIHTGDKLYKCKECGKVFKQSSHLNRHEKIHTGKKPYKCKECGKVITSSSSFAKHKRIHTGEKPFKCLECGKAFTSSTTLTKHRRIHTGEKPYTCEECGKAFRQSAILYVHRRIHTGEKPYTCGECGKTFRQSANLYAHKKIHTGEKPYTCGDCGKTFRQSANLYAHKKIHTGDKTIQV
# Sequence of ZNF721 DBD1 (Q8TF20 17-449): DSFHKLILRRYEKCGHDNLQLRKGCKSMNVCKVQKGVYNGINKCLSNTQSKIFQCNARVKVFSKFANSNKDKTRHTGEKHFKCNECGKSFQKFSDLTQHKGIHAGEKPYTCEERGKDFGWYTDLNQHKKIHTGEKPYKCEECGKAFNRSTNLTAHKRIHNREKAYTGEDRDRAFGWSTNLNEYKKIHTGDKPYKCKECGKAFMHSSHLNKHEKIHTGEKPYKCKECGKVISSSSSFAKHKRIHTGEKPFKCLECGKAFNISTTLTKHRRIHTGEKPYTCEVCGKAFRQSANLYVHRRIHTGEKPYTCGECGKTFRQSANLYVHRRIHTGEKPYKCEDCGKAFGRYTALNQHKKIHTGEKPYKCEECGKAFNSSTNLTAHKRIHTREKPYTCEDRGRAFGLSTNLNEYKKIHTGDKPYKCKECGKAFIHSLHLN
# Sequence of ZNF721 DBD2 (Q8TF20 383-911): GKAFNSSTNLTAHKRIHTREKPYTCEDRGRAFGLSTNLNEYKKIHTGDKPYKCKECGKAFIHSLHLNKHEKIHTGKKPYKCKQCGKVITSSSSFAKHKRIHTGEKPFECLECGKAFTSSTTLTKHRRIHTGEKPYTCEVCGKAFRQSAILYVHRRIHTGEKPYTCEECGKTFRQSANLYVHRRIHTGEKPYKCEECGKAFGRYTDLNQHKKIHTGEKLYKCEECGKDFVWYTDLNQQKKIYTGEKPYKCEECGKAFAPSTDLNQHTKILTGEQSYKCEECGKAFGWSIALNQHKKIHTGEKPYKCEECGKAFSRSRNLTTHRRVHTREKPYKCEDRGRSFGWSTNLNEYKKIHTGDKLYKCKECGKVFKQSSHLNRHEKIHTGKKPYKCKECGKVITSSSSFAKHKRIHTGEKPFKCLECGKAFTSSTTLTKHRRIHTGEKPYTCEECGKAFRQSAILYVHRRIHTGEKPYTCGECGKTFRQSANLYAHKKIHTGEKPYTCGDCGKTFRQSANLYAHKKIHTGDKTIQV
Sequence,binding signal (ZNF721 full-length),binding signal (ZNF721 DBD1),binding signal (ZNF721 DBD2)
CTCCCCCCAC,0.148 relative 10-mer count,0.00794 relative 10-mer count,0.00419 relative 10-mer count
GGGCGGGGGA,0.122 relative 10-mer count,0.00482 relative 10-mer count,0.00216 relative 10-mer count
TCCCCCACCA,0.114 relative 10-mer count,0.00527 relative 10-mer count,0.00407 relative 10-mer count
CCCACCCGCC,0.216 relative 10-mer count,0.00794 relative 10-mer count,0.00539 relative 10-mer count
GTGGTGGGGA,0.14 relative 10-mer count,0.00674 relative 10-mer count,0.00443 relative 10-mer count
CCCCAACCCA,0.13 relative 10-mer count,0.00482 relative 10-mer count,0.00384 relative 10-mer count
CCATCCCACC,0.138 relative 10-mer count,0.00697 relative 10-mer count,0.00575 relative 10-mer count
CTGCTTTTTC,0.202 relative 10-mer count,0.00491 relative 10-mer count,0.196 relative 10-mer count
CACGCCACCC,0.103 relative 10-mer count,0.00344 relative 10-mer count,0.00587 relative 10-mer count
CCCCACCCGC,0.186 relative 10-mer count,0.00651 relative 10-mer count,0.003 relative 10-mer count
CCCCTCACCC,0.187 relative 10-mer count,0.00711 relative 10-mer count,0.00503 relative 10-mer count
CCACCCCCCA,0.272 relative 10-mer count,0.0103 relative 10-mer count,0.00443 relative 10-mer count
CCCCCCGCCG,0.104 relative 10-mer count,0.00303 relative 10-mer count,0.0024 relative 10-mer count
CTCCCCGCCC,0.131 relative 10-mer count,0.00583 relative 10-mer count,0.00372 relative 10-mer count
CACGCCCCCC,0.123 relative 10-mer count,0.00454 relative 10-mer count,0.00635 relative 10-mer count
AGTGTCTCCA,0.147 relative 10-mer count,0.0423 relative 10-mer count,0.282 relative 10-mer count
CACCCCACCC,0.31 relative 10-mer count,0.012 relative 10-mer count,0.0036 relative 10-mer count
AAAGCAGTAC,0.156 relative 10-mer count,0.0228 relative 10-mer count,0.0905 relative 10-mer count
CCCCTCCCAC,0.218 relative 10-mer count,0.0104 relative 10-mer count,0.00695 relative 10-mer count
CACCGCCCCA,0.107 relative 10-mer count,0.00404 relative 10-mer count,0.0024 relative 10-mer count
GCCCCCCGCC,0.123 relative 10-mer count,0.00477 relative 10-mer count,0.003 relative 10-mer count
CCACCAACCC,0.156 relative 10-mer count,0.0067 relative 10-mer count,0.00491 relative 10-mer count
AAAAGCAGCC,0.136 relative 10-mer count,0.00261 relative 10-mer count,0.112 relative 10-mer count

Sequence,binding signal (ZNF721 full-length),binding signal (ZNF721 DBD1),binding signal (ZNF721 DBD2)
CCACCCACCG,0.143 relative 10-mer count,0.00615 relative 10-mer count,0.00731 relative 10-mer count
CCCCCACCCA,0.256 relative 10-mer count,0.00931 relative 10-mer count,0.00348 relative 10-mer count
CCGCCACCCC,0.307 relative 10-mer count,0.0102 relative 10-mer count,0.0018 relative 10-mer count
CTTTTTTTTA,0.14 relative 10-mer count,0.0207 relative 10-mer count,0.0588 relative 10-mer count
CCCACCCCCA,0.28 relative 10-mer count,0.0118 relative 10-mer count,0.00647 relative 10-mer count
CGCACCCCCC,0.118 relative 10-mer count,0.00463 relative 10-mer count,0.00276 relative 10-mer count
GAAAAGCAGC,0.106 relative 10-mer count,0.00147 relative 10-mer count,0.125 relative 10-mer count
CAACCCCACC,0.149 relative 10-mer count,0.00454 relative 10-mer count,0.00384 relative 10-mer count
CCCCCACGCC,0.181 relative 10-mer count,0.00688 relative 10-mer count,0.00419 relative 10-mer count
CCCTCACCAC,0.104 relative 10-mer count,0.00482 relative 10-mer count,0.00587 relative 10-mer count
ACGAAAAAAG,0.126 relative 10-mer count,0.0251 relative 10-mer count,0.0417 relative 10-mer count
CCCCTCCCCG,0.128 relative 10-mer count,0.00527 relative 10-mer count,0.00216 relative 10-mer count
ACCACCCGCC,0.125 relative 10-mer count,0.00445 relative 10-mer count,0.00312 relative 10-mer count
CGCCCCCTCC,0.135 relative 10-mer count,0.00605 relative 10-mer count,0.00407 relative 10-mer count
CAAAAAAACA,0.365 relative 10-mer count,0.00349 relative 10-mer count,0.263 relative 10-mer count
CCCCCCTGCC,0.121 relative 10-mer count,0.00399 relative 10-mer count,0.00168 relative 10-mer count
ACCCCCCGCC,0.137 relative 10-mer count,0.00555 relative 10-mer count,0.00384 relative 10-mer count
ACCCCCACAC,0.108 relative 10-mer count,0.00312 relative 10-mer count,0.00527 relative 10-mer count
CCACCACCAC,0.19 relative 10-mer count,0.00688 relative 10-mer count,0.00647 relative 10-mer count
GGGGGTGGGA,0.205 relative 10-mer count,0.0115 relative 10-mer count,0.00312 relative 10-mer count
AAAAAGCGTA,0.178 relative 10-mer count,0.0453 relative 10-mer count,0.0266 relative 10-mer count
ACCCCACCGC,0.106 relative 10-mer count,0.00408 relative 10-mer count,0.00336 relative 10-mer count
CGCCACCACC,0.108 relative 10-mer count,0.00468 relative 10-mer count,0.00384 relative 10-mer count
